The values below come from PubChem BioAssay (NCI).

This is part of a sample that, as a whole, favours compounds with a hit. Of some 83,000 tested, about 20% had one in any assay.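 The endpoint reported here, percent growth, reads 100 for growth as untreated, 0 for no net growth and -100 for all cells dead.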 A number with no mark means an inactive call. Activity calls are given as the source filed them. How the source made its calls: active means growth percent below 10; inactive means the rest.

For the assay, the system named is HL-60(TB) leukemia. Briefly: NCI-60 one-dose screen, 48 h (100 = growth as untreated, 0 = no growth, -100 = all killed). To be noted: 10 µM unless noted.
Regarding `O=C(CSc1nnc(Cc2ccccc2Nc2c(Cl)cccc2Cl)n1-c1ccccc1)N1N=C(c2ccc3ccccc3c2)CC1c1ccc(Cl)cc1` (stereo unspecified), the growth is 98%.
For the compound `CO[C@H]1CC[C@@]2(C)C(=CC[C@H]3[C@@H]4C[C@H](O)C[C@@]4(C)CC[C@@H]32)C1`, the growth is 22.6%.
The result for `CCCCc1ccc(N=Nc2ccc(OCC[N+](C)(C)C)cc2)cc1` reads 25.2%.
With `COc1cccc2c1Cc1ccccc1-2`, the growth is 97.5%.
On to `CCN(CC)c1ccc(-c2cc(-c3cc(OC)c(OC)c(OC)c3)nc(N3CCC(O)CC3)c2C#N)cc1`, for which the growth is -14.1% (active).
On to `FCc1nc2nc(Cl)c(Cl)nc2[nH]1`, for which the growth was 102%.
Next, `CCN(CC)CCCC(C)Nc1cnc(C(=O)Nc2ccc(Cl)c3cccnc23)cn1` (stereo unspecified): -63.3% (active).
Take `CCC(C)[C@H](NC(=O)NC(=O)NC(=O)CI)C(=O)OC` (stereo partly specified): the growth is 71.8%.
On to `COC(=O)c1c2c(c(C)[n+]([O-])c1C)C(=O)C(NCc1ccc(OC)cc1)=CC2=O`, for which the growth is -51.1% (active).
With `CC(C)NC(=O)N1C(=O)CCC1NNC(=O)c1ccc([N+](=O)[O-])cc1` (stereo unspecified), the growth is 107%.
For the compound `O=C(Nc1cccc([N+](=O)[O-])c1)c1cc2ccccc2cc1O`, the growth was -54.1% (active).
Regarding `NC(C(=O)O)C(O)c1ccco1` (stereo unspecified), the growth is 116%.
Next, `NC(=O)c1ccc2c(c1)OCO2`: 103%; `CCCCn1c(=O)c(-c2cc(-c3ccc(Cl)cc3)nc(-c3ccc(Cl)cc3)c2)cc2ccc(Cl)cc21`: 100%.
Take `N=c1ccccn1CCO`: the growth is 120%.
For `ClCCOCCOc1ccc(C2CCCCC2)cc1`, the growth was 105%.
Regarding `CCCCCCCCCCCC(=O)OC(C)C(=O)Nc1ccccc1` (stereo unspecified), the growth is 91.7%.
As for `CCCCCCCCCCCCCCCCCC1=NCCN1C(=O)OCCO`, the growth is 35.5%.
The result for `CCn1c(SC/C(=N/O)c2ccccc2)nnc1-c1ccccc1` reads 103%.
With `O=C1Nc2cc(-c3ccc(NS(=O)(=O)c4ccccc4)cc3)ccc2/C1=C/c1ccc[nH]1`, the growth was 95.7%.
With `CC(C)(C#N)c1cc(C(=O)Nc2cc(Nc3ncccc3-c3ncnc4nc[nH]c34)ccc2F)cc(C(F)(F)F)c1`, the growth is 35.3%.
The result for `O=C(NOC[C@H](O)CO)c1ccc(F)c(F)c1Nc1ccc(I)cc1F` reads 6.7% (active); that for `c1ccc(Sc2ncccn2)nc1`, 100%; that for `CCCCCCSc1ncnc2nc[nH]c12`, 72.2%.
With `COc1cc2c3c(n(CCCCNCCCn4c5c(c6cc(OC)c(OC)cc6c4=O)C(=O)c4cc6c(cc4-5)OCO6)c(=O)c2cc1OC)-c1cc2c(cc1C3=O)OCO2`, the growth was 93.7%.
Next, `C=CC(=O)Nc1ccc(Nc2nccc(-c3ccc(N4CCCC4)c(C#N)c3)n2)cc1`: -71.8% (active).
